# Screening results deposited in PubChem BioAssay by Broad Institute.
# Compounds with a hit are over-represented: about 3.3% of the library has one in this group of screens.
# GSIS activator: primary screen for activators of insulin secretion dependent on glucose, INS-1E cells, GLuc reporter luminescence; INS-1E GLuc reporter insulin secretion, 2-3 h; activation, % at 16.6 µM; 370,000 tested, 0.61% active; AID 743287;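 active means lowest replicate activation of at least 40%, so every replicate reaches that level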;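 further: 0% = median of neutral control wells and 100% = median of IBMX positive control wells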
# FGF22 binding: shifts melting point of recombinant human FGF22; recombinant FGF22 thermal shift, SYPRO orange fluorescence; percent of sucrose octasulfate shift, DMSO zero; activity (Tm shift, normalised), % at 9.99 µM; Q9HCT0; AID 651658; 340,000 tested, 1.5% active;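 active means mean Tm shift, scaled 0 neutral to 100 positive control, at about 1.3% or above, every replicate too, limit read from the data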
# ERAP1 HTS inh: blocks human ERAP1 aminopeptidase activity; Q9NZ08; recombinant ERAP1, Leu-AMC fluorescence, 60 min; inhibition, % at 10.7 µM; 340,000 tested, 0.15% active; AID 652197;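 active means mean replicate inhibition of at least 30%, or all replicates individually reaching that 30% level; inactive means mean below 30% and not every replicate reaching it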;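 further: 0% = neutral control wells and 100% = L-leucinethiol positive control wells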
# Target sequence (Q9NZ08 whole entry, looked up): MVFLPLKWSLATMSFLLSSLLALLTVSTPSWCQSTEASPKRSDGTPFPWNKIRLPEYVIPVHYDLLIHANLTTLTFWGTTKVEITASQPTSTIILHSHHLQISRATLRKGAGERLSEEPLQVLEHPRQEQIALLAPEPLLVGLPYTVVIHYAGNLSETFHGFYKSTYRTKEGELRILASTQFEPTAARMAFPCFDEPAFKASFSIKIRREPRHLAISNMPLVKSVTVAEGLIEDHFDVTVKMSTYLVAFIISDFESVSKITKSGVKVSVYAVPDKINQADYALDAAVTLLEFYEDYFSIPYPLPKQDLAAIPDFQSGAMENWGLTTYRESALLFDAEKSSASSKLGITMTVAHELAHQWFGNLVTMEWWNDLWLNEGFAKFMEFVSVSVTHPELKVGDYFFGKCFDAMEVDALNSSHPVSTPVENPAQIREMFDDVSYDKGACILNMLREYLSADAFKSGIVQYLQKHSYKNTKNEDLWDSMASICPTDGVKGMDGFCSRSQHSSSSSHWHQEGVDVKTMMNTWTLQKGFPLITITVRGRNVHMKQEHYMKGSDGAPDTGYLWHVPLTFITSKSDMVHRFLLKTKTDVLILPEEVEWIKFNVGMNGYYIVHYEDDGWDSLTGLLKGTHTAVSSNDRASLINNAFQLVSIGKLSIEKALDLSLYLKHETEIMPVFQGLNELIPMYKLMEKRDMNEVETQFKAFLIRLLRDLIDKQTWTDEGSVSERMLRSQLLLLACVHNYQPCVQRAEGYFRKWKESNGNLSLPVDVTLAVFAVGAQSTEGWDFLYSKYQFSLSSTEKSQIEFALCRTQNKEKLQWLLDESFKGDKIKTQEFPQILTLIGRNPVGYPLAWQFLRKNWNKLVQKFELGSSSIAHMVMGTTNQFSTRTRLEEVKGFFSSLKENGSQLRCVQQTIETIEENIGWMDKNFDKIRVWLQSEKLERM
# Casp6 inh: inhibitors of human caspase-6 | P55212 | purified caspase-6, Z-VEID-R110 cleavage fluorescence | inhibition, % at 12.5 µM | 350,000 tested, 0.53% active | AID 686996;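 active means mean inhibition across replicates at least about 35%, with every replicate also reaching that limit, limit read from the data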;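 further: 0% = median of neutral control wells and 100% = no fluorescence left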
# SIRT5 inh: blocks human SIRT5 desuccinylation of peptide; Q9NXA8; Purified SirT5, succinyl-peptide AMC, trypsin-coupled fluorescence; inhibition, % at 15 µM; 330,000 tested, 1.1% active; AID 652115; in the data active means inhibition above about 15%
# * = called active by the depositor; . = not tested or not shown.
SMILES,GSIS activator,FGF22 binding,ERAP1 HTS inh,Casp6 inh,SIRT5 inh
Nc1nc2c(ncn2[C@@H]2O[C@H](CNCc3ccc4ncccc4c3)[C@@H](O)[C@H]2O)c(=O)[nH]1,.,0.4,-1.6,-0.3,0.6
C[C@@H]1CCCCO[C@H](CN(C)S(=O)(=O)c2ccc(Cl)cc2)[C@@H](C)CN([C@@H](C)CO)C(=O)c2cc(NC(=O)CCC(F)(F)F)ccc2O1,-5.5,-0.9,-1.6,-7.5,1.2
CN(c1ccccc1)S(=O)(=O)c1cccc(NC(=O)CSc2nccc(=O)[nH]2)c1,.,43.3*,-1.2,2.3,.
COCC(=O)N1[C@@H](C#N)[C@H](c2ccccc2-c2cccc(F)c2)[C@@H]1CO,10.0,0.1,2.6,-0.4,3.0
O=C(O)c1c(NC(=O)N2CCOCC2)sc2c1CCCC2,62.3*,-0.2,-1.3,10.8,1.0
Cc1ccccc1-c1nc(NC(C)C)nc2ccsc12,4.6,-0.2,-2.4,0.3,-9.0
Cc1cc(C)c(C(=O)COC(=O)CN2C(=O)NC3(CCCC3)C2=O)cc1C,.,43.1*,1.8,0.7,.
CCCC#Cc1ccc2c(c1)[C@@H]1[C@@H](CCN1S(=O)(=O)c1ccccc1C)[C@@H](CO)N2,2.9,.,-1.4,-0.9,17.8*
COCCNC(=O)COc1ccc(C)cc1C(=O)c1cc(C#N)c(=O)n(C2CC2)c1,13.4,44.4*,-3.0,2.3,1.4
CN1C(=O)CN(CCN2CC(=O)N(C)C(=O)C2)CC1=O,2.7,43.3*,1.0,-2.9,.
CCN(C[C@H]1[C@H](c2ccccc2)[C@@H](CO)N1C(C)=O)C(=O)c1cccc(F)c1,1.6,-0.1,0.3,1.1,.
CC(C)NC(=O)Nc1ccc2c(c1)C(=O)N([C@H](C)CO)C[C@@H](C)[C@H](CN(C)Cc1ccc3c(c1)OCO3)OCCCC[C@@H](C)O2,12.5,0.0,.,.,.
O=C(CSc1nnc(-c2ccco2)o1)N1CCN(c2ccccc2)CC1,-23.4,43.0*,1.7,3.6,-0.8
CCOC(=O)c1ccc(NC(=O)O[C@H]2[C@H](OC(=O)Nc3ccccc3)[C@@H](OC(=O)Nc3ccccc3)[C@@H](OC)O[C@@H]2CO)cc1,.,0.1,2.3,2.9,20.2*
O=S(=O)(c1ccc(F)cc1)N1CCCCN2[C@H](CO)[C@@H](c3ccc(C#CC4CCCC4)cc3)[C@@H]2C1,.,0.5,7.1,1.4,17.6*
C[C@@H]1CCCCO[C@H](CN(C)S(C)(=O)=O)[C@@H](C)CN([C@H](C)CO)C(=O)c2cc(NS(=O)(=O)c3ccccc3)ccc2O1,-1.6,1.1,-4.8,2.4,-3.3
CCN(CC)CCNC(=O)C1c2ccccc2Oc2ccccc21,4.5,-0.1,-3.9,-25.9,-4.6
O=C(CN1CCOCC1)NCC[C@H]1CC[C@@H](NC(=O)c2ccccc2F)[C@@H](CO)O1,-5.6,-0.1,-1.4,-2.4,1.0
COc1cc2c3nnc(-c4ccccc4)c-3cn(Cc3ccc(F)cc3)c2cc1OC,-24.9,43.8*,-25.1,4.1,-1.8
CN(C)CC#Cc1ccc([C@@H]2[C@@H](CO)N3C(=O)CN(C(=O)c4cccc(F)c4)C[C@@H]23)cc1,-1.5,.,-0.7,2.2,21.7*
Cc1ccc(S(=O)(=O)Nc2ccc3c(c2)C(=O)N([C@@H](C)CO)C[C@@H](C)[C@@H](CN(C)S(=O)(=O)c2cccs2)OCCCC[C@@H](C)O3)cc1,-0.5,-0.5,1.0,0.0,4.7
O=C(Oc1ccc(/C=N/NC(=O)c2ccccn2)cc1)c1ccc(Br)cc1,.,0.0,-4.7,-3.7,1.3
C[C@@H]1CCCCO[C@H](CN(C)C(=O)Nc2cccc3ccccc23)[C@@H](C)CN([C@H](C)CO)C(=O)c2cc(NC(=O)Nc3cccc4ccccc34)ccc2O1,10.6,1.6*,-1.6,-1.1,2.6
Cc1ccc(-c2ccc3c(c2)O[C@H](CN(C)C(=O)C2CCC2)[C@H](C)CN([C@@H](C)CO)S3(=O)=O)cc1,-13.1,-0.3,0.8,3.0,10.0
O=c1ccc(-c2ccc(S(=O)(=O)Nc3cccc([N+](=O)[O-])c3)s2)n[nH]1,77.4*,0.1,0.7,36.5*,-8.4
C=CC(=O)N1C/C(=C/c2ccccc2)C(=O)/C(=C\c2ccccc2)C1,49.6*,0.1,2.9,2.3,.
O=C(NC1=NCCS1)c1cc(-c2ccc(-c3ccccc3)cc2)nc2ccccc12,0.5,43.2*,-2.7,-0.3,0.4
C[C@@H]1CN([C@H](C)CO)C(=O)c2cccc(NS(=O)(=O)c3ccc(Cl)cc3)c2O[C@@H]1CN(C)Cc1ccccc1,-12.2,-0.1,0.2,1.3,10.2
COc1ccccc1NC(=O)/C=C/c1ccc(OC)c(S(=O)(=O)N2CCOCC2)c1,12.2,0.3,2.6,-4.3,-0.2
